Tests used:
[1] = tested on: Human papillomavirus type 1a protein E7 (residues 44-93); assay: HPV1a E7 fragment binders on microarrays, primary screen, biochemical, small-molecule microarray, residues 44-93, 635 nm fluorescence (AID 1108); conditions: small-molecule microarray binding, fluorescence 635 nm; higher = more signal;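 further: E7 fragment applied at 1 µg/mL in TBST for 1 h at 4 C; score combines spot fluorescence with its signal to noise ratio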
[2] = modulators of HCV replicon luciferase signal, primary screen, HCV replication inhibitor project, Huh7 cells, luciferase reporter (AID 1109); conditions: 48 h, higher = more signal;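 further: huh7 hepatoma cells harbouring a luciferase neomycin HCV replicon reporter; luciferase luminescence as measure of HCV replicon replication; test concentration not given here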
[3] = biological target: Left-right determination factor 2 (Homo sapiens) (UniProt O00292); assay: LEFTY2 binders on small-molecule microarrays, primary screen, biochemical, small-molecule microarray, 635 nm fluorescence scan (AID 1110); conditions: LEFTY2 binding, higher = more signal
Sequence of Left-right determination factor 2 (Homo sapiens) (O00292 whole entry, looked up): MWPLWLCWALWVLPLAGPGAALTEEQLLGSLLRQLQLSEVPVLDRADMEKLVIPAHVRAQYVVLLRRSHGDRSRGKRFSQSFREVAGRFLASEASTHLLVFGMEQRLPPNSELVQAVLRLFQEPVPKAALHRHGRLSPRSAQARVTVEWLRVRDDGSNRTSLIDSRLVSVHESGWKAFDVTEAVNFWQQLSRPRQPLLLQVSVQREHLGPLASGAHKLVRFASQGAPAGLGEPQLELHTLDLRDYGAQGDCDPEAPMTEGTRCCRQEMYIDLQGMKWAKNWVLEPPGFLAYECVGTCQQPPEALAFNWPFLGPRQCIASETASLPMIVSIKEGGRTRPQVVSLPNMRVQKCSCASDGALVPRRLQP

[4] = biological target: Calmodulin-1 (Homo sapiens) (UniProt P0DP23); assay: CALM1 binders on microarrays, EGTA buffer, profiling panel, biochemical, small-molecule microarray, Cy5-labelled CALM1 (AID 1111); conditions: Cy5-CALM1 binding fluorescence, higher = more signal;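 further: labelled calmodulin applied in Tris saline Tween buffer holding calcium plus EGTA and DTT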
[5] = biological target: Calmodulin-1 (Homo sapiens) (UniProt P0DP23); assay: calcium-bound CALM1 binders on microarrays, profiling panel, artefact control for SMM control-protein annotation, biochemical, small-molecule microarray, Cy5-labelled CALM1, plus calcium (AID 1112); conditions: Cy5-CALM1 binding fluorescence, higher = more signal;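 further: score merges spot fluorescence with signal to noise from triplicate slides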
[6] = small-molecule microarray binders of probe aWnt5a, primary screen, biochemical, biotinylated probe, 635/667 nm fluorescence (AID 1113); conditions: higher = more signal;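 further: score merges 667 nm fluorescence intensity with signal-to-noise per printed feature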
[7] = small-molecule microarray binders of probe aShh, primary screen, biochemical, biotinylated probe, 635/667 nm fluorescence (AID 1114); conditions: higher = more signal;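 further: probe is biotin-labelled aShh protein from a stem cell growth factor screen; measures binding of labelled protein to compounds printed on the slide; score merges feature fluorescence at 667 nm with signal-to-noise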
[8] = small-molecule microarray binders of probe aNog, primary screen, biochemical, biotinylated probe, 635/667 nm fluorescence (AID 1115); conditions: higher = more signal;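 further: probe is biotinylated aNog protein used at 0.15 µg/mL for 1 h at 4 C; z-score combines 667 nm fluorescence of each spot with its signal to noise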
[9] = biological target: Torsin-1A-interacting protein 1 (Homo sapiens) (UniProt Q5JTV8); assay: LAP1 binders from COS7 cell lysate, primary screen, small-molecule microarray, 635/667 nm fluorescence (AID 1116); conditions: COS7-hLAP1 lysate binding, 635 nm fluorescence, higher = more signal
Sequence of Torsin-1A-interacting protein 1 (Homo sapiens) (Q5JTV8 whole entry, looked up): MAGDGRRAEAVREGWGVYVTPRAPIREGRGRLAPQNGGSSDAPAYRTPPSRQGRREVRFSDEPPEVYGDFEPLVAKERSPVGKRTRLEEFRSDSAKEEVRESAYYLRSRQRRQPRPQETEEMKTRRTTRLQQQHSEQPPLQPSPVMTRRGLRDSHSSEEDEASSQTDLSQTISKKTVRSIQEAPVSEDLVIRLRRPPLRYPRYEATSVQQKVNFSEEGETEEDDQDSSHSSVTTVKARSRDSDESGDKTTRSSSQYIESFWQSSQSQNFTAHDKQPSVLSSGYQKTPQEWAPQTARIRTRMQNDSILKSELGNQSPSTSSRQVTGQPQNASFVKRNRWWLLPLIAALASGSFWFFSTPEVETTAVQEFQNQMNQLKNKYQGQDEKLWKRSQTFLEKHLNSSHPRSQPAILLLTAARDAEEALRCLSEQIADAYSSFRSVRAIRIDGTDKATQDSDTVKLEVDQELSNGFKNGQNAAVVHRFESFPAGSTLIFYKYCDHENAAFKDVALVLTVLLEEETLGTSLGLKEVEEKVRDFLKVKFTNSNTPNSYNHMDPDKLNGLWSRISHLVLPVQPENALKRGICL

[10] = biological target: Alpha-bungarotoxin (Bungarus multicinctus) (UniProt P60615); assay: alpha-bungarotoxin binders on microarray, profiling panel, artefact control for SMM control protein annotation, biochemical, small-molecule microarray, Alexa647 label, 635/667 nm fluorescence (AID 1117); conditions: alpha-BTX-A647 binding fluorescence, higher = more signal
Sequence of Alpha-bungarotoxin (Bungarus multicinctus) (P60615 whole entry, looked up): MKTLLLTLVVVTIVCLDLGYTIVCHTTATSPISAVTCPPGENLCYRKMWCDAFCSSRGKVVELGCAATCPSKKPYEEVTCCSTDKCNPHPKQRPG

Row | SMILES | composite z-score [1] | z-score [2] | composite z-score [3] | composite z-score [4] | composite z-score [5] | composite z-score [6] | composite z-score [7] | composite z-score [8] | composite z-score [9] | composite z-score [10]
1 | NC(=O)N1C(=O)C2C(C1=O)C1C=C(CCCO)C2C(c2cccs2)N1Cc1cc2c(cc1Br)OCO2 (stereo not given) | 0.183 | 0.199 | -0.451 | 1.03 | 0.25 | -0.0685 | 0.147 | 0.244 | 0.333 | 1.23
2 | C=CCNC(=O)[C@H]1[C@@H]2C(=O)O[C@@H](c3ccccc3)[C@@H](c3ccccc3)N2[C@@H](c2ccccc2OCCO)[C@]12C(=O)N(C(=O)OCCOC)c1ccc(C#CC3=CCCCC3)cc12 | 1.43 | -3.34 | 0.68 | 1.63 | 0.49 | 0.125 | 0.0915 | 1.12 | 0.794 | 1.4
3 | CCCC[C@@H]1C[C@H]1[C@@H](NC(=O)c1ccccc1)c1ccc(Cl)cc1 | -1.15 | -1.65 | -1.86 | 0.014 | 1.42 | -0.247 | -0.209 | 0.253 | 1.23 | -1.51
4 | O=C1O[C@H](c2ccccc2)[C@H](c2ccccc2)N2[C@H]1[C@@H](C(=O)O)[C@]1(C(=O)Nc3ccccc31)[C@H]2c1ccc(O)cc1 | 0.49 | -0.361 | -0.274 | -0.2 | -0.262 | -0.1 | -0.262 | 0.101 | -0.321 | -0.286
5 | COc1ccc(C(O)C2C=CC3C(=O)N(c4ccccc4)C(=O)C3N2Nc2ccc(C#N)cc2)c2ccccc12 (stereo not given) | 0.596 | -0.46 | -0.199 | 2.63 | 1.07 | 0.0388 | -0.0709 | 1.45 | 1.83 | 1.68
6 | Cc1c(NC(=O)/C(C#N)=C/C=C/c2ccccc2[N+](=O)[O-])c(=O)n(-c2ccccc2)n1C | 0.475 | -2.79 | 0.34 | 0.517 | 0.188 | -0.092 | -0.292 | -0.527 | 0.37 | 0.556
7 | COC(=O)[C@@]1(Cc2ccc(OC)cc2)[C@H]2c3cc(C(=O)N(C)C)n(Cc4nc5ccccc5[nH]4)c3C[C@H]2CN1C(=O)c1ccccc1 | 1.48 | -1.81 | -0.314 | 2.08 | 1.06 | 0.343 | 0.361 | 1.81 | 0.564 | 1.26
8 | CC(=O)n1cc(C(O)C2C=CC3C(=O)N(Cc4ccccc4)C(=O)C3N2n2cnnc2)c2ccccc21 (stereo not given) | -0.179 | -1.49 | 0.0796 | 0.416 | -0.568 | -0.0721 | -0.0626 | -0.305 | 0.463 | 1.09
9 | [N-]=[N+]=Nc1ccccc1[C@@H]1OC(c2ccc(OCCCO)cc2)=N[C@]1(CCS(=O)(=O)c1ccccc1)C(=O)NCCN1CCOCC1 | 1.47 | -0.485 | 0.382 | 0.03 | 0.0093 | 0.0814 | 0.337 | 0.675 | 1.26 | 0.737
10 | CC(C)CN1C(=O)[C@@]2(Cc3ccccc31)c1ccccc1C(=O)N(Cc1ccccc1C(F)(F)F)[C@H]2c1ccc(CO)cc1 | -1.57 | 0.186 | -0.584 | -0.566 | -0.815 | -0.2 | -0.138 | -0.303 | -1.07 | 0.14
11 | O=c1cccc(-c2ccc(C(F)(F)F)cc2)o1 | -1.57 | 0.587 | -0.534 | -0.271 | 0.238 | -0.0685 | 0.163 | -0.0446 | -0.333 | -0.364
12 | Cc1ccc(S[C@]2(C(=O)O)CC(=O)N(Cc3ccccc3Cl)[C@@H]2c2ccc(CO)cc2)cc1 | 0.459 | -0.828 | -1.54 | 0.459 | 0.644 | -0.192 | 0.131 | 0.549 | 0.0695 | 1.57
13 | COc1ccc([Si](C)(C)[C@H]2[C@H](CC(=O)N3Cc4ccccc4C[C@H]3CO)O[C@@]3(C(=O)N(Cc4cccc(N5CCCCC5=O)c4)c4ccccc43)[C@@H]2C)cc1 | 0.551 | -3.77 | 0.983 | -0.226 | -0.48 | -0.043 | -0.0553 | -0.0206 | 0.547 | 0.244
14 | O=C(O)[C@]1(Cc2ccccc2)N=C(c2ccc(OCCCO)cc2)O[C@@H]1c1ccccc1 | -0.218 | 0.398 | -0.539 | -0.201 | 0.206 | -0.128 | 0.0893 | 0.306 | -0.499 | -0.905
15 | CN1C(=O)C2C=CC(C(O)Cc3ccccc3)N(N(c3ccccc3)c3ccccc3)C2C1=O (stereo not given) | 0.501 | -0.251 | -0.268 | -0.0282 | 0.372 | 0.0438 | 0.0469 | 1.14 | 0.368 | 0.678
16 | CCOC(=O)[C@@H]1[C@@H]2C(=O)N(CC)C(=O)[C@@H]2C[C@@H]1Sc1ccccc1 | 1.35 | -1.33 | 0.0952 | 0.414 | 0.163 | 0.0357 | 0.131 | 0.266 | 0.706 | 1.27
17 | CN(C)CCCNC(=O)[C@@]1(C)c2ccccc2C(=O)N(Cc2cc(C(F)(F)F)cc(C(F)(F)F)c2)[C@H]1c1ccc(CO)cc1 | -0.488 | -1.85 | -1.31 | 0.139 | 0.0751 | -0.118 | -0.134 | -0.484 | -0.54 | -0.779
